Compound activity deposited in PubChem by The Scripps Research Institute Molecular Screening Center.
DAX1 inh-1: DAX1 (NR0B1) inhibitors, primary screen, cell-based, HEK293, Gal4-DAX1, luciferase luminescence; 0.99% of 340,000 active; inhibition, % at 6.75 µM; Nuclear receptor subfamily 0 group B member 1 (Homo sapiens), P51843; AID 504766, 2011; HEK293 Gal4-DAX1 luciferase reporter;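 active means inhibition above the mean over all tested compounds plus 3 SD, cut at about 4.2% in these data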;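 further: 0% = DAX1-transfected cells with DMSO and 100% = empty-vector control cells with DMSO; inhibition shows as a rise in luminescence from relieved DAX1 repression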
Target sequence (P51843 207-470 limits assumed): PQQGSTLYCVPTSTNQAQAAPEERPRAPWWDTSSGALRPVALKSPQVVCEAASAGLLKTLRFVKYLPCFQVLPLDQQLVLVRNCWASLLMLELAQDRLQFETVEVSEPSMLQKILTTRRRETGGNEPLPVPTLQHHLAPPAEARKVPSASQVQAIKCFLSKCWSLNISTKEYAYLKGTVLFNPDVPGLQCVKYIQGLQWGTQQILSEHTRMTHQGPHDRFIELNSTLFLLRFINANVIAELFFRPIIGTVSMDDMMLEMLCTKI
DAX1 inh-2: DAX1 (NR0B1) inhibitors on StAR promoter, primary screen, cell-based, luminescence, SF-1 (NR5A1), full-length DAX-1. HEK293T StAR-luciferase reporter, SF-1/DAX-1 repression relief. inhibition, % at 6.8 µM. 1.1% of 370,000 active. AID 652010, 2013;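 active means inhibition above the mean over all tested compounds plus 3 SD, cut at about 3.6% in these data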;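 further: 0% = DAX-1 cells with DMSO and 100% = cells lacking DAX-1 with DMSO; higher inhibition means more luminescence from relief of DAX-1 repression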
hgDAF12 agonist: H. glycines DAF-12 receptor agonists, primary screen, cell-based, luminescence, HEK293, GAL4 fusion, UAS-luciferase. Nuclear hormone receptor DAF-12 (Heterodera glycines), GAL4 fusion. HEK293 GAL4-hgDAF12 UAS-luciferase reporter, agonist luminescence; normalized to butyrate control. activation, % at 6.8 µM. AID 687014, 2013. 1.8% of 370,000 active;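 active means activation above a cutoff set at the mean of all screened compounds plus 3 SD, cut at about 10% in these data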;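 further: 0% = DMSO wells and 100% = sodium butyrate wells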
hcDAF12 agonist: H. contortus DAF-12 nuclear receptor activators, primary screen, cell-based, luminescence, HEK293, lit1-tk-luc reporter; HEK293 hcDAF-12 lit1-tk-luc reporter; 0% DMSO, 100% Δ7-dafachronic acid; activation, % at 6.8 µM; 1.4% of 370,000 active; AID 652067, 2013;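 active means activation above the mean of all tested compounds plus 3 SD, cut at about 5.5% in these data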;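 further: 100% = response to 3 µM Δ7-dafachronic acid high control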
ssDAF12 agonist: S. stercoralis DAF-12 nuclear receptor activators, primary screen, cell-based, luminescence, HEK293, GRIP1 co-expression, lit1-tk-luc; HEK293 ssDAF-12/GRIP1 lit1-tk-luc reporter; % of 3 µM dafachronic acid response; AID 652126, 2013; activation, % at 6.8 µM; 1% of 370,000 active;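 active means activation above the mean over all tested compounds plus 3 SD, cut at about 0.9% in these data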;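 further: 0% = DMSO-only wells and 100% = 3 µM delta7-dafachronic acid wells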
* marks the source's active call; other numbers are inactive results; x = no result given. Hits are enriched below; roughly 4.1% of the tested compounds scored in any of these assays.

SMILES	DAX1 inh-1	DAX1 inh-2	hgDAF12 agonist	hcDAF12 agonist	ssDAF12 agonist
COc1cccc(NC(=O)Nc2c(-c3ccc(F)cc3)nc3ncccn23)c1	x	-0.5	1.9	-2.4	-1.0
O=C(Nc1ccc(NC(=O)c2ccccc2Cl)c(Cl)c1)c1ccccn1	x	x	6.2	-0.6	-1.1
COc1ccc(C(=O)O/N=C(\N)c2ccccn2)c(OC)c1	-1.0	2.1	5.6	4.8	-0.5
Cc1cccc(Cc2nnc(CCC(=O)N(C)CCc3ccccc3)o2)c1	1.7	1.7	11.9*	4.2	-0.6
O=C1CCCCC1Sc1nnc(Nc2ccccc2)s1 (centres undefined)	3.8	2.2	10.7*	1.4	-0.8
COc1cc2c(cc1OC)[C@@]1(c3ccccc3)CCCC[C@H]1[C@@H]2NC(=O)C(F)(F)F	x	0.5	3.6	1.4	-0.1
O=C(O)CNc1nc(-c2ccccc2)nc2c1oc1ccccc12	2.0	-0.7	4.0	3.6	-0.2
CC(C)N(CCn1cnc2c([nH]c3ccccc32)c1=O)C(C)C	-0.2	0.7	3.4	6.1*	0.3
Cc1ccccc1NC(=O)N1CCCC(c2nc(-c3ccc(C(C)C)cc3)no2)C1 (centres undefined)	-3.5	0.3	10.5*	4.9	-0.3
CCOC(=O)c1nn(-c2ccc(Cl)cc2)cc1O	8.9*	1.8	7.4	1.8	-1.0
CC(C)=CCC[C@@]1(C(=O)O)[C@@H]2C/C=C(\C)CC/C=C(\C)CC[C@H]1[C@]1(CC2)CO1	x	-0.2	-2.9	1.4	-0.6
Fc1cccc2sc(Nc3nnc(-c4ccco4)o3)nc12	0.5	1.8	12.7*	4.0	0.1
CC(=O)Nc1ccc(NC(=O)CCCc2c[nH]c3ccccc23)cc1	5.0*	0.0	-1.3	0.0	-1.1
O=C(CN1C(=O)c2cccc([N+](=O)[O-])c2C1=O)N1CCc2ccccc2C1	0.1	-0.5	3.1	1.5	-1.7
COC(=O)[C@]12C[C@H](CC(=O)NCc3cccs3)C(=O)N(Cc3ccco3)C1=C[C@H](C(C)C)O[C@@H]2C1CC1	x	-0.6	-2.5	-3.3	-1.1
Cc1ccc(C(CC(=O)N2CCCCC2)c2ccccc2)c(O)c1C (centres undefined)	0.7	0.3	-0.3	1.1	1.6*
COC(=O)[C@]1(C#N)CC(=O)N(c2ccccc2)[C@@H]1c1ccccc1	x	0.0	1.1	2.2	-0.6
O=C(NNC(=O)c1cnccn1)c1ccc(Cl)cc1	5.8*	-0.9	-0.1	0.1	-0.5
CC[n+]1ccc(/C=C2\Sc3ccccc3N2CCCS(=O)(=O)[O-])c2ccccc21	-0.1	-0.1	-1.2	3.6	1.2*
CC(=O)Nc1ccc(/C=C/c2nc3ccccc3o2)cc1	4.5*	2.0	13.1*	4.5	-0.5
CCCS(=O)(=O)Nc1cccc(-c2nc3cccnc3s2)c1	0.0	0.3	5.7	0.7	-1.4
COC(=O)[C@]12C[C@H](CC(=O)NCc3cccs3)C(=O)N(Cc3ccco3)C1=C[C@H](COCc1ccccc1)O[C@@H]2C	x	-0.6	3.0	-1.3	-1.8
O=C(CN1C(=O)/C(=C2/SC(=S)N(CCS(=O)(=O)O)C2=O)c2ccccc21)Nc1cccc(Br)c1	2.6	-0.6	1.3	-0.8	-0.7
O=C(Nc1ccc(CN2CCOCC2)cc1)c1ccc(F)cc1	2.1	0.8	6.1	3.3	0.2
O=C(c1cc2ccccc2oc1=O)N(Cc1ccc(F)cc1)C1CCS(=O)(=O)C1 (centres undefined)	4.5*	2.2	3.0	3.3	-0.2
SMILES	DAX1 inh-1	DAX1 inh-2	hgDAF12 agonist	hcDAF12 agonist	ssDAF12 agonist
Cn1nc(-c2ccc(Cl)cc2)c2cc(C(=O)N3CCN(c4ccccc4)CC3)sc21	-0.3	-0.3	2.0	5.7*	0.1
COc1ccc(NC(=O)CSc2nnc(-c3cccs3)o2)cc1Cl	x	-2.3	1.4	-2.5	-1.9
Cn1c(-c2ccccc2Br)n[nH]c1=S	-0.7	0.1	-0.1	5.6*	-1.2
Cc1ccc(/C=N/Nc2nc3ccccc3[nH]2)s1	0.1	2.7	9.8	6.1*	0.9
CCN(CC)C(=O)CC[C@H]1CC[C@]2(CCCN(C(=O)c3ccco3)C2)O1	x	0.6	0.7	-1.8	-1.1
CN(C)C(CNC(=O)CCCc1c[nH]c2ccccc12)c1ccco1 (centres undefined)	5.8*	0.1	1.1	-2.2	-1.8
CC(=O)c1sc2nc(-c3cccs3)cc(C(F)(F)F)c2c1N	0.4	-0.1	1.7	6.3*	0.2
CN1C(=O)C(O)(c2nnc(-c3ccccc3)o2)c2ccccc21 (centres undefined)	2.8	0.8	8.5	-0.8	1.1*
CCOC(=O)c1cccc(NC(=O)CN(C)S(=O)(=O)c2ccco2)c1	x	1.0	-1.3	-0.9	-1.0
COc1ccc(OC)c(NC(=O)c2[nH]c(C)c(C(C)=O)c2C)c1	1.3	0.9	2.2	5.8*	-1.0
Cc1ccc(-n2c(COc3cccc(C)c3)n[nH]c2=S)cc1	4.8*	0.6	-1.1	-2.0	-1.3
O=S1(=O)N=C(N/N=C/c2cccs2)c2ccccc21	4.5*	-0.2	1.3	-1.2	-1.1
CCCCCC1C(=O)CCC1CC(=O)OC (centres undefined)	4.4*	-0.5	2.3	0.2	-1.2
CCOC(=O)N(C)c1c(CC)nc2c(OCc3ccccc3)cccn12	x	-1.4	-3.8	-2.6	-1.5
COc1ccc(-c2[nH]ncc2CN2CCCO2)cc1F	0.9	-0.3	0.8	-0.9	-1.8
Cc1cc(C(=O)O[C@H]2CCC[C@]3(C(=O)N(Cc4ccccc4)c4ccccc43)[C@H]2NC(=O)CCc2ccccc2)no1	x	-1.1	1.9	-1.9	-1.6
O=C(N/N=C/c1ccccn1)c1cccs1	3.9	0.3	9.2	4.2	1.5*
O=C(Cn1ncc2c([nH]c3ccccc32)c1=O)NCC1CCN(Cc2ccccc2F)CC1	0.1	-0.2	-0.2	2.7	-1.1
